This is a sample that favours compounds with a hit; in the whole collection about 5.7% have one here.
A549 tox: counter-screen for Nrf2 inhibitors: cytotoxicity in A549 cells. A549 ARE-Fluc cells, CellTiter-Fluor viability, 18-24 h. Potency, µM (series often up to 46 µM), for inactives: top-dose activity change, negative = cytotoxicity, most hits filed as inhibitors. 390,000 tested, 0.16% active; further: potency means the concentration at half of the fitted maximal effect
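A549 ARE-Fluc cells in 5% FBS OPTI-MEM, 5000 cells/well, rested 2 h then exposed to compounds in concentration-response for 18-24 h at 37 °C. Viability by CellTiter-Fluor fluorescence (Ex 405/Em 525) after 30 min; luciferase luminescence (BugLite, 15 min, RT) read afterwards.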
PI4K2A block: inhibitors of human PI4K2A; activity change, negative = inhibition, % at 76.9 µM; Q9BTU6; purified PI4K2A, ADP-Glo luminescence, 1 h; hits give low values; 420,000 tested, 0.13% active; AID 1346378; in the data active means activity change below about -50%; inconclusive means mostly about -30% to -49%;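 further: -100% = wells without enzyme as full effect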
Target sequence (Q9BTU6 whole entry, looked up): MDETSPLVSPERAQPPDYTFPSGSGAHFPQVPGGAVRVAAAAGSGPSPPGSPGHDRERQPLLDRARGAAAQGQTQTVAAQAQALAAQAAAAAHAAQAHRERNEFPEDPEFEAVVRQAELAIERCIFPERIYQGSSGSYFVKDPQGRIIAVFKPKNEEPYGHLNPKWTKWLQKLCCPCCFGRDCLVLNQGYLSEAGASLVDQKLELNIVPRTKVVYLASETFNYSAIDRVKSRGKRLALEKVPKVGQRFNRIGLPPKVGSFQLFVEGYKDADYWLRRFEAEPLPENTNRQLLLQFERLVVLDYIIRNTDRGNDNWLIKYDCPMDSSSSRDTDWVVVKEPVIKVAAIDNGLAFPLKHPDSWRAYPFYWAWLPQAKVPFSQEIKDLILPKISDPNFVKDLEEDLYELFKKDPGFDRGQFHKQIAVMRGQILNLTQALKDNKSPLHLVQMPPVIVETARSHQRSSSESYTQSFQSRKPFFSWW
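Compounds are screened against recombinant PI4K2A using PI as substrate and ATP, the latter dispensed at 300 microM. Reactions run one hour at ambient temperature before ADP-Glo detection; full inhibition defined by wells lacking enzyme.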
Giardia killer: kills Giardia lamblia; activity change, % at 7.66 µM, hits read low; Giardia lamblia trophozoite viability; 340,000 tested, 0.15% active; in the data active means activity change below about -80%; inconclusive means between about -30% and that limit;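 further: parasites exposed to compound for two days anaerobically before the ATP read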
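Giardia trophozoites, 100 cells per well, were exposed to compounds for 48 hrs at 37 deg C under anaerobic conditions; viability was then read as ATP content by bioluminescence after 15-30 min at room temperature.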
KB-3-1 cytotox: KB-3-1 parental cell cytotoxicity. KB-3-1 viability, CellTiter-Glo ATP luminescence, 72 h. Potency, µM (titrated, usually from 46.1 µM), most hits filed as cytotoxic. 400,000 tested, 1.4% active; further: potency means the concentration at half of the fitted maximal effect; nearly all actives have a fitted effect of over 60% in size
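Cytotoxicity measured as CellTiter-Glo luminescence after 72 h at 37 C. Compound titrations were pinned onto drug-naive KB-3-1 parental adenocarcinoma cells grown in DMEM with 10% FBS, and normalized data fitted to concentration-response curves.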
Nrf2 inh: Nrf2 pathway inhibition; A549 ARE-Fluc reporter, luciferase luminescence, 18-24 h; Potency, µM (highest dose often 46 µM), inactives show at the highest dose activity change, negative = inhibition, hits mostly inhibitors; 360,000 tested, 2.1% active; further: potency means the concentration at half of the fitted maximal effect; nearly all actives have a fitted effect of over 60% in size
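A549 ARE_Fluc cells (5000/well, 5% FBS OPTI-MEM) pre-incubated 2 h, then treated with compounds 18-24 h at 37C/5% CO2 in concentration-response. CellTiter-Fluor viability read first; BugLite luciferase luminescence after 15 min at room temperature gives Nrf2 activity.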
KB-V1 MDR tox: kills drug-selected multidrug resistant KB-V1 cells. KB-V1 MDR cells viability, CellTiter-Glo, 72 h. Potency, µM (doses to about 46.1 µM), usual class: cytotoxic. 400,000 tested, 3.4% active; further: potency means the concentration at half of the fitted maximal effect; nearly all actives have a fitted effect of over 60% in size
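Readout: CellTiter-Glo luminescence, 10 min after addition. Cells: KB-V1 MDR subline, 72 h at 37 degrees C with compound. Analysis: corrected, normalized data fitted to concentration-effect curves.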
* = called active by the depositor; i = inactive; ? = inconclusive; nt = no result shown. Unless noted, the call rests on the fitted dose curve; in most records, active means well fitted curve in the direction sought with a large enough effect; inconclusive means small, poorly fitted or top-dose-only effect, or another doubt; inactive means no such curve, though single readings can be large; an effect the other way counts as inactive or inconclusive. Unless noted, on the % scale 0 is the no-effect control and ±100 the full control effect.

SMILES	A549 tox	PI4K2A block	Giardia killer	KB-3-1 cytotox	Nrf2 inh	KB-V1 MDR tox
O=c1[nH]cc(CCc2ccccc2)c2ncncc12	5%	nt	-18	nt	1%	nt
O=C(C[n+]1cccc(Br)c1)c1cccc([N+](=O)[O-])c1	nt	nt	nt	i	nt	i
COc1cccc(NC(=O)CN2CCN(S(=O)(=O)c3ccc(F)cc3)CC2)c1	-2%	-9	-4	i	9%	i
O=C(Nc1ccccc1)C(=O)Nc1ccc2c(c1)N(C(=O)C1CC1)CCC2	-3%	-14	-3	23µM*	?	?
COCCCNC1=C(Cl)C(=O)c2ccccc2C1=O	-14%	-2	-5	?	26µM*	?
CN(C)C(CNC(=O)c1cc(Br)ccc1Cl)c1ccco1 (stereo not given)	-8%	0	5	i	2%	?
Cc1nn(-c2ccccc2)c2c1C(=O)N(Cc1ccccc1)C(=O)C(C)(C)C2	4%	-2	-9	i	nt	i
Cc1cccn2cc(CSc3ccccc3N)nc12	1%	-1	-17	i	?	13µM*
Cc1ccccc1C(=O)Nc1cccc(-c2nnc(SCC(=O)NCc3ccco3)n2C)c1	nt	nt	nt	i	nt	i
CC(=O)ON=C1C=CC(=C(C#N)c2ccccc2)C=C1	nt	-12	nt	3.7µM*	nt	7.3µM*
O=C(c1cccs1)N1CCC(c2nc(-c3ccc(S(=O)(=O)N4CCOCC4)cc3)no2)CC1	0%	5	-3	16µM*	nt	5.8µM*
COc1ccc(/C=C/c2nc3ccccc3n2C)cc1	-2%	-88*	?	5.2µM*	?	4.1µM*
O=C(NCc1ccccc1Cl)c1ccc(Cn2cc(C(F)(F)F)ccc2=O)cc1	0%	3	-8	i	-5%	6.5µM*
CCC(Sc1nc2nccnc2c(=O)n1Cc1ccc(OC)cc1)C(=O)NC1CCCCC1 (stereo not given)	7%	-2	nt	nt	18%	nt
CCC(=O)N(CCc1ccccc1)Cc1cc2cc3c(cc2[nH]c1=O)OCO3	-2%	1	-2	i	-16%	?
O=C(/C=C/c1ccco1)Nc1ccccn1	-14%	-6	-21	5.8µM*	?	?
COc1ccc(CNS(=O)(=O)c2cc3c(cc2Br)CC(C)N3C(C)=O)cc1 (stereo not given)	nt	2	nt	nt	nt	nt
CC(NC(=O)CN1C(=O)NC2(CCCCCCC2)C1=O)c1ccccc1 (stereo not given)	5%	0	-8	i	17%	23µM*
Cc1ccccc1Nc1nc(NCc2ccco2)c2ccccc2n1	-8%	-8	-1	?	-24%	12µM*
COC(=O)c1cccc(Cn2ccc3ccc(-c4ccc5ccn(C(=O)c6cccc(OC)c6)c5c4)cc32)c1	nt	-3	nt	nt	nt	nt
O=C(c1coc2ccc(O)c(CN3CCOCC3)c12)C1CC1	4%	-1	10	i	3%	i
COCc1cc(=O)[nH]c(Nc2nc(C)c3ccccc3n2)n1	nt	-2	?	?	?	21µM*
NC(=O)NS(=O)(=O)c1ccc(Cl)cc1	nt	2	nt	nt	nt	nt
COc1ccc(CN(C)C(=O)c2ccc(OCC(=O)Nc3cccc(C(F)(F)F)c3)c(OC)c2)c(OC)c1	-21%	4	-7	?	16µM*	?
Cc1csc2nc(O)c(C(=O)NCCCc3ccccc3)c(=O)n12	-7%	1	-5	?	?	16µM*
CCc1ccccc1NC(=O)CC1S/C(=N\c2nccs2)N(CC)C1=O (stereo not given)	-9%	2	-12	i	-12%	8.2µM*
CCN(CC)CCCN(C(=O)c1ccc(Br)cc1)c1nc(-c2ccc(OC)cc2)cs1	?	1	46	?	3%	?
